Shiga toxin inh – Shiga toxin inhibition; Vero cells, Shiga toxin protein synthesis inhibition reporter; inhibition, % at 38.7 µM; 9.2% of 290,000 active; AID 2315; in the data active means inhibition mostly above about 28%, no sharp cut-off; inactive means mostly below about 43%; further: 0% is about no effect
Tb PYK inh – T. brucei pyruvate kinase inhibition. TbPYK enzyme, Kinase-Glo Plus ATP luminescence, 45 min. 0.12% of 410,000 active. AID 624173. Potency, µM (highest dose often 76.8 µM), inactives show top-dose activity, negative = inhibition, hits mostly inhibitors; further: potency means the concentration at half of the fitted maximal effect; on the % scale 0 is the no-effect control and ±100 the full control effect; nearly all actives have a fitted effect of over 50% in size
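ADP (130 uM final) triggers the TbPYK reaction after compound addition; incubation is 45 min at room temperature. Kinase-Glo Plus is then added and luminescence imaged. Normalized data are fitted to concentration-effect curves.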
Sm TGR inh – S. mansoni TGR enzyme inhibition. Potency, µM (series often up to 114 µM), for the others: at the top dose activity change, negative = inhibition, actives largely listed as inhibitors. purified TGR, DTNB reduction, TNB absorbance 405 nm. AID 485364. 3% of 360,000 active; further: potency means the concentration at half of the fitted maximal effect; on the % scale 0 is the no-effect control and ±100 the full control effect; nearly all actives have a fitted effect of over 60% in size
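TGR 20 nM + NADPH 100 uM (dispensed conc.), cpd preinc 15 min RT; start with NADPH (500 uM addition) then DTNB (15 mM addition). Kinetic TNB absorbance, 405 nm filter. Four-parameter Hill fit across titration.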
LmPK inhibitor – blocks Leishmania mexicana pyruvate kinase activity | AID 1721 | purified LmPK, Kinase-Glo ATP luminescence, 1 h | Q27686 | Potency, µM (doses to about 57.5 µM), for inactives: at the highest dose activity change, negative = inhibition, actives largely listed as inhibitors | 0.37% of 290,000 active; further: potency means the concentration at half of the fitted maximal effect; on the % scale 0 is the no-effect control and ±100 the full control effect
Target sequence (Q27686 whole entry, looked up): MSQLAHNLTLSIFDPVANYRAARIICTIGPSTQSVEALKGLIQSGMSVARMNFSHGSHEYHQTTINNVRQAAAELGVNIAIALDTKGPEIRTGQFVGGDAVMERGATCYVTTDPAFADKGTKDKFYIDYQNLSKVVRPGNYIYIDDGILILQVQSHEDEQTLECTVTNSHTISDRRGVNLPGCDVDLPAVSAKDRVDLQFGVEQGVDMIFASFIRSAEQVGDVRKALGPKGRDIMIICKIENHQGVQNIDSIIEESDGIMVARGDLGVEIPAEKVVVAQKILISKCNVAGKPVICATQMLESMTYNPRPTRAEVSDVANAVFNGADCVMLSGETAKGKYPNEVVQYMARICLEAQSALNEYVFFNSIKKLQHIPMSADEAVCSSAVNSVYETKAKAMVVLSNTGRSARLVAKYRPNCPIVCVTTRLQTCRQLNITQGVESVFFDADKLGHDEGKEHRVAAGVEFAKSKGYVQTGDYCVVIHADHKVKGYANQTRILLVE
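In 50 mM imidazole pH 7.2 with 7 mM MgCl2, LmPK (0.1 nM) turned over PEP (0.5 mM) and ADP (0.1 mM) for 1 h at room temperature. Luciferase read-out of ATP.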
Cycloheximide cs – counter-screen hit for Shiga toxin inhibitors, cycloheximide. cell reporter, cycloheximide protein synthesis inhibition counterscreen. AID 2314. max response, %. 12% of 300,000 active; in the data active means max response mostly above about 13%, no sharp cut-off; inactive means mostly below about 14%; further: read at 38.3 µM for the half of the compounds with a filed dose; 0% is about no effect
Giardia FBPA inh – Giardia lamblia aldolase inhibition; A8B2U2; purified Giardia FBPA; Potency, µM (highest dose often 59.6 µM), without a hit: at the highest dose activity, negative = inhibition, usual class: inhibitors; 0.71% of 290,000 active; further: potency means the concentration at half of the fitted maximal effect; on the % scale 0 is the no-effect control and ±100 the full control effect; nearly all actives have a fitted effect of over 55% in size
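Giardia FBPA (40 nM reagent) was preincubated 10 min at RT with compound (up to 57.5 uM final), then substrate plus GAPDH/TPI/NAD/arsenate coupling system with diaphorase/resazurin was added; resorufin fluorescence (525/598 nm) was read after 20 min.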
* hit, by the source's call. The entries come from a sample that favours hits as a whole. Unless noted, the call rests on the fitted dose curve; in most records, active means well fitted curve in the direction sought with a large enough effect; inconclusive means small, poorly fitted or top-dose-only effect, or another doubt; inactive means no such curve, though single readings can be large; an effect the other way counts as inactive or inconclusive.

For Cc1cc(C)c(S(=O)(=O)c2ccccc2)c(=O)[nH]1 the results were Shiga toxin inh 13, Tb PYK inh 2%, Sm TGR inh -1%, LmPK inhibitor -3%, Cycloheximide cs 18* and Giardia FBPA inh 9%.
Screening CCOC(=O)Cc1c(C)nc2c(-c3ccc(Cl)cc3)c(C(F)(F)F)nn2c1C returned Tb PYK inh 3% and Sm TGR inh 3%.
For COC(=O)c1cc2c(ccn2-c2ccc(F)cc2)n1Cc1cccc(OC)c1 the results were Shiga toxin inh -13, Tb PYK inh -10%, Sm TGR inh 7%, LmPK inhibitor 4%, Cycloheximide cs -3 and Giardia FBPA inh -4%.
CC(=O)N1CCN(Cc2nc(-c3cccc(Cl)c3)no2)CC1 was read as Shiga toxin inh 43*, Tb PYK inh 3%, Sm TGR inh -7%, LmPK inhibitor 9%, Cycloheximide cs 18* and Giardia FBPA inh 0%.
CCc1cccc(C)c1NC(=O)C(CC)Sc1nncn2c1cc1occc12 (stereo not drawn) was read as Tb PYK inh 0% and Sm TGR inh -6%.
NCCC[C@@H](CC(=O)N[C@@H]1CCCC[C@H]1C(=O)N[C@H](CC(=O)N[C@@H](CCC(=O)O)CC(=O)O)Cc1ccccc1)NC(=O)C[C@H](Cc1ccccc1)NC(=O)[C@@H]1CNCC[C@H]1N was read as Giardia FBPA inh -14%.
CN(C)c1cc2c(c(N(C)C)c1)C(=O)c1ccccc1C2=O was read as Shiga toxin inh 83, Tb PYK inh -10%, Sm TGR inh 7%, LmPK inhibitor -23%, Cycloheximide cs 39* and Giardia FBPA inh 5%.
COc1ccc(-c2nc3cnc(N4CCN(C)CC4)nc3n(CCC#N)c2=O)cc1 was read as Tb PYK inh -4% and Giardia FBPA inh -3%.
`COc1cccc(C=Cc2nccc3ccccc23)c1OC` gave Tb PYK inh -3%.
O=C(Nc1cccc2ccccc12)c1ccc(F)cc1 was read as Shiga toxin inh 52*, Tb PYK inh -3%, Sm TGR inh 10%, LmPK inhibitor 2%, Cycloheximide cs 44* and Giardia FBPA inh 6%.
CC(=O)Nc1ccc(OCC(O)CN2C(C)CCCC2C)cc1 (stereo not drawn) was read as Shiga toxin inh -3, Tb PYK inh -15%, Sm TGR inh -10%, LmPK inhibitor 0%, Cycloheximide cs 20* and Giardia FBPA inh -12%.
`O=C(OCc1nnc(-c2ccccc2)o1)c1cc([N+](=O)[O-])ccc1Cl` gave Shiga toxin inh -5, Tb PYK inh 2%, Sm TGR inh 1%, LmPK inhibitor 3%, Cycloheximide cs -4 and Giardia FBPA inh 4%.
`O=C(N/N=C/c1ccco1)c1ccc(Br)o1` gave Shiga toxin inh 67*, Tb PYK inh 4%, Sm TGR inh 3%, LmPK inhibitor -11%, Cycloheximide cs 25* and Giardia FBPA inh -2%.
Screening Cc1nn(CC(=O)NCc2ccc(F)cc2)c2ccccc12 returned Tb PYK inh 0% and Sm TGR inh 1%.
CCCCNC(=O)c1ccc(-c2nc(CS(=O)(=O)c3ccc(C)cc3)c(C)o2)cc1 was read as Tb PYK inh -4% and Sm TGR inh 40µM*.
`COc1cccc(NC(=O)c2cc3cccc(OC)c3o/c2=N\O)c1` gave Shiga toxin inh 109*, Sm TGR inh 1%, LmPK inhibitor -1%, Cycloheximide cs 81* and Giardia FBPA inh 1%.
Screening c1ccc(CCNCC2COc3ccccc3O2)cc1 (stereo not drawn) returned Shiga toxin inh 28*, Tb PYK inh -2%, Sm TGR inh -16%, LmPK inhibitor 0%, Cycloheximide cs 19* and Giardia FBPA inh 5%.
For CC(=O)N/C(=C\c1cccc([N+](=O)[O-])c1)C(=O)NC1CCCCC1 the results were Shiga toxin inh 61*, Tb PYK inh 5%, Sm TGR inh -10%, LmPK inhibitor -4%, Cycloheximide cs 49* and Giardia FBPA inh 15%.
Screening COc1ccc2c(C)c(CC(=O)NCCc3ccc(Cl)cc3)c(=O)oc2c1C returned Tb PYK inh 0% and Sm TGR inh 5%.
`CCOC(=O)C1CCC(CN(Cc2ccc(Cl)cc2)S(=O)(=O)c2ccc(F)c(C(=O)Nc3cccc(F)c3)c2)CC1` (stereo not drawn) gave Tb PYK inh 4% and Sm TGR inh 11%.
Cc1ccccc1NC(=O)c1ccccn1 was read as Shiga toxin inh 57*, Tb PYK inh -5%, Sm TGR inh 21%, LmPK inhibitor -8%, Cycloheximide cs 29* and Giardia FBPA inh -3%.
For CCn1c(/C=C\c2ccccc2C)nc2ccccc2c1=O the results were Shiga toxin inh 82*, Tb PYK inh 6%, Sm TGR inh 10%, LmPK inhibitor 10%, Cycloheximide cs 23* and Giardia FBPA inh -3%.
COc1ccccc1CNC(=O)Cc1ccc(Br)cc1 was read as Shiga toxin inh active, Tb PYK inh -6%, Sm TGR inh 16%, LmPK inhibitor 5%, Cycloheximide cs 35* and Giardia FBPA inh 1%.
`COc1cc(NC(=O)COC(=O)CNC(=O)C2CCCCC2)cc(OC)c1` gave Tb PYK inh -12% and Sm TGR inh -3%.
`Cc1ccc(NC(=O)COC(=O)C2=COCCO2)c([N+](=O)[O-])c1` gave Shiga toxin inh 38, Tb PYK inh 3%, Sm TGR inh -3%, LmPK inhibitor -5%, Cycloheximide cs 26* and Giardia FBPA inh 0%.
For Clc1ccc(/C=C/c2nc3ccccc3[nH]2)cc1 the results were Shiga toxin inh -12, Tb PYK inh inconclusive, Sm TGR inh 25µM*, LmPK inhibitor 8.9µM*, Cycloheximide cs 7 and Giardia FBPA inh -12%.
Screening COc1ccc(OC)c(C(c2c(O)nc(SC)[nH]c2=O)c2c(O)nc(SC)[nH]c2=O)c1 returned Shiga toxin inh -14, Tb PYK inh inconclusive, Sm TGR inh 1.4µM*, LmPK inhibitor -4%, Cycloheximide cs 4 and Giardia FBPA inh inconclusive.
Clc1ccc2nc(C(Cl)(Cl)Cl)[nH]c2c1 was read as Tb PYK inh -1%.
`Cc1ccc(CC2C(=O)N(c3cc(Cl)ccn3)C(=O)C2C)cc1` (stereo not drawn) gave Shiga toxin inh 43*, Tb PYK inh -1%, Sm TGR inh -15%, LmPK inhibitor -2%, Cycloheximide cs 23* and Giardia FBPA inh 2%.
